Compound activity (PubChem)
ROMK mod: modulators of human ROMK potassium channel; Tet-inducible ROMK, thallium flux fluorescence; actives lie on both sides; B-score at 10 µM; actives 2% (n = 130,000);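 active = signal ratio slope over the read window, or its plate-corrected B-score, at least 3 SD from the plate mean, either direction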;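 also: B-score of the F/F0 ratio slope over 7 to 12 s after thallium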
Target sequence (P48048 whole entry, looked up): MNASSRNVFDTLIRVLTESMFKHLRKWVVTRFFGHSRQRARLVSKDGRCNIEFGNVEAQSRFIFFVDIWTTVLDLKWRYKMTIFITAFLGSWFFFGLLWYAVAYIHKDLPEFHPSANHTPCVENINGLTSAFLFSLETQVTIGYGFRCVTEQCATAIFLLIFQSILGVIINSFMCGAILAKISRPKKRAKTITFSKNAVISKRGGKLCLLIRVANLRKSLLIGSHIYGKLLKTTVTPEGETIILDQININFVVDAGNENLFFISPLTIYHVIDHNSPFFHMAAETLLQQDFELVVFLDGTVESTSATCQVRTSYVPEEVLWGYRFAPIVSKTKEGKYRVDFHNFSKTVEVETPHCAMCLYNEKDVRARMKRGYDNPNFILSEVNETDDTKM
HSV replic up: HSV replication enhancement; HSV replication augmentation in cells, fold increase; actives 0.005% (n = 220,000); AID 1956; maximum fold increase; in the data active = maximum fold increase above about 1.5; inconclusive = no clear call, values can overlap the other calls; tested in PC3 cells
Insulin prom up: MIN6 insulin promoter up-regulation; MIN6 insulin promoter-GFP reporter, high-content imaging; hits give high values; z-score at 5 µM; actives 0.3% (n = 190,000); AID 1625;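 active = z-score above 3 at 5 µM with at least 500 cells counted in the well; inconclusive = wells under 500 cells, flagged as cytotoxic or low count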
TbHK1 inh: T. brucei hexokinase 1 inhibition. recombinant TbHK1, G6PDH-coupled NADH A340. inhibition, % at 10 µM. actives 0.11% (n = 220,000);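 active = inhibition of 50% or more in the single-dose primary screen; inactive = inhibition below 50%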
Insulin prom inh: TRM-6 insulin promoter activity inhibition; inhibition, % at 2 µM; AID 1273; TRM-6 cells (human fetal islet line), insulin promoter-eGFP reporter, imaging; reporter expression induced with tamoxifen; actives 0.9% (n = 130,000);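 active = inhibition above the mean plus 3 SD, with well images judged a real hit on visual review, cut at about 60% in these data, passing the limit was not always enough; inconclusive = inhibition over the cutoff but images rejected on review; inactive = inhibition not above the cutoff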
Large screens that a line does not name were inactive. The full list was thinned out, with hits kept by preference.

Cc1cc(/C=C2\SC(=S)NC2=O)c(C)n1C1CC1	Insulin prom up 3 (no result: HSV replic up)
CCCn1nnc(NC(=O)COc2ccc(C3CCCCC3)cc2)n1	Insulin prom inh 100 (no result: ROMK mod)
Cc1ccc(-n2sc3ccccc3c2=O)cc1S(=O)(=O)N1CCCCC1	TbHK1 inh 92.5, Insulin prom inh 75.0
COc1ccc(Nc2nc(N)nc(CSc3nncn3C)n2)cc1	Insulin prom inh 77 (no result: ROMK mod)
CCc1ccc(/C=C2\Oc3cc(OS(C)(=O)=O)ccc3C2=O)cc1	none (no result: ROMK mod, Insulin prom inh)
COc1cccc(-c2nc(N)nc(SC)c2C#N)c1	none (no result: ROMK mod, Insulin prom inh)
Cc1ccc(/C=C2\SC(=S)N(C3CCS(=O)(=O)C3)C2=O)cc1 (stereo not given)	none (no result: ROMK mod)
CC(c1ccccc1)N1CCc2[nH]c(=S)[nH]c(=O)c2C1 (stereo not given)	Insulin prom inh 91
CN(C)S(=O)(=O)Oc1cccc(C(=O)Nc2ccc([N+](=O)[O-])cc2)c1	Insulin prom up 3.38
CC(C)(C)c1ccc(OCC(=O)Nc2ccc3c4c(cccc24)C(=O)NC3=O)cc1	HSV replic up inconclusive (no result: Insulin prom up, Insulin prom inh)
O=C(C1CN(S(=O)(=O)c2ccccc2)CCN1S(=O)(=O)c1ccccc1)N1CCCCCC1 (stereo not given)	Insulin prom inh 100.0
Cc1ccc(N2CN(Cc3ccco3)CNC2=S)c(C)c1	none
CCOC(=O)c1sc(NC(=O)c2sccc2C)cc1C	Insulin prom up 3.1 (no result: ROMK mod)
CCCN1C(=O)/C(=C\C=C2/Sc3ccccc3N2CC)SC1=S	HSV replic up inconclusive
O=S(=O)(N1CCOCC1)n1c(Cc2ccccc2)nc2ccccc21	Insulin prom inh 70 (no result: ROMK mod)
COc1cc(-c2nc3ccccn3c2/N=C/c2cc(OC)c(O)cc2Cl)ccc1O	none (no result: Insulin prom inh)
CC(C)(C)n1ncc2c(=O)n(CC(=O)NCc3ccccc3)cnc21	ROMK mod 4.2 (no result: Insulin prom up, Insulin prom inh)
N#Cc1cccc(NC(=O)CSc2ccc3c4c(cccc24)C(=O)c2ccccc2-3)c1	ROMK mod -4.2 (no result: HSV replic up, Insulin prom up)
CCc1ccc2oc(-c3ccc(OC)cc3)cc(=Nc3cccc(C(=O)O)c3)c2c1	ROMK mod 2.3 (no result: Insulin prom inh)
CS(=O)(=O)NCCCNc1c(Cl)cccc1[N+](=O)[O-]	Insulin prom inh 74
COc1ccccc1N1CCN(S(=O)(=O)Cc2ccccc2Cl)CC1	Insulin prom inh 89
Cc1c(C#N)c(O)n(C)c(=O)c1N=Nc1ccc(S(N)(=O)=O)cc1	Insulin prom inh 65.0 (no result: Insulin prom up)
COc1ccc(NC(=O)CSc2nnc(-c3cccs3)n2C)cc1OC	Insulin prom up 3.55
COc1ccc(CNC(=O)C2(c3ccc(Cl)cc3)CC2)cc1	Insulin prom inh 75
CN(/N=C/c1cccnc1)c1cnc2ccccc2n1	Insulin prom inh 78
CC(C)Sc1nc2ccccc2[nH]1	Insulin prom inh 78
COc1ccc(Br)cc1C(=O)Nc1ccc(C(=O)O)cc1	none
Cc1ccccc1OCC(O)CN1CCN(CCN2C(=O)c3cccc4cccc(c34)C2=O)CC1 (stereo not given)	none (no result: ROMK mod, Insulin prom inh)
Cc1[nH]n(-c2ccccc2)c(=O)c1C(c1ccc(O)c([N+](=O)[O-])c1)c1c(C)[nH]n(-c2ccccc2)c1=O	Insulin prom inh 77 (no result: ROMK mod, Insulin prom up)
COC(=O)C1=C(C)NC(=S)N(C(C)=O)C1c1ccccc1 (stereo not given)	Insulin prom inh 77 (no result: Insulin prom up)
CC(C)NC(=O)c1onc(CSc2ccc(F)cc2)c1C(=O)O	Insulin prom inh 89.2 (no result: ROMK mod)
Cc1ccc(C(=O)ON=C2CCN(S(=O)(=O)c3ccccc3)CC2)cc1	none (no result: ROMK mod, Insulin prom up)
COc1ccc(NC(=O)N2CCCCC2)cc1	Insulin prom inh 80 (no result: ROMK mod)
CCOc1ccc(NC(=O)COC(=O)C2(C)CC2(Cl)Cl)c([N+](=O)[O-])c1 (stereo not given)	none (no result: Insulin prom inh)
COc1ccc(CN2C3CCCC2CC(NC(=O)Nc2cccc(C)c2)C3)cc1 (stereo not given)	none (no result: ROMK mod)
Cc1c(C(c2ccc(O)cc2)c2c(C)n(C)n(-c3ccccc3)c2=O)c(=O)n(-c2ccccc2)n1C	none (no result: Insulin prom up)
Cc1nn(C(=O)c2ccco2)c(C)c1Sc1ccc(Cl)cc1	none (no result: Insulin prom inh)
O=C(CN1C(=O)C2CCCCC2C1=O)OCC(=O)c1ccc(Cl)s1 (stereo not given)	none
COc1ccc(-c2oc3ccc(-c4ccc5c(c4)OCO5)cc3c2-c2ccc(OC)nc2)cc1	none (no result: ROMK mod, Insulin prom up, TbHK1 inh, Insulin prom inh)
Cc1nc2sc(C(=O)OC(C)C)c(N)c2c(C)c1C	Insulin prom inh 100.0
COCCN1CN(S(=O)(=O)c2ccccc2)c2nc3ccccc3nc21	Insulin prom up 3.1 (no result: ROMK mod)
O=C(c1ccccc1F)N1CCN(c2ccc([N+](=O)[O-])c(N3CCOCC3)c2)CC1	none (no result: Insulin prom inh)
CC(C)CC(=O)NC(=S)Nc1ccc(S(=O)(=O)Nc2nccs2)cc1	none
C=CCSC1=NC(=O)/C(=C/c2cccs2)S1	ROMK mod -5.66 (no result: HSV replic up)
Cn1c(Cc2ccccc2)nnc1SCc1ccc(C(=O)O)cc1	Insulin prom inh 75
COc1ccc(-c2c([C@H]3[C@H]4C=CC[C@@H](C)[C@@H]4C(=O)N3Cc3ccccc3)ccc3ccccc23)cc1OC	none (no result: ROMK mod, Insulin prom inh)
CC1C/C(=C/c2ccccn2)C(=O)/C(=C/c2ccccn2)C1 (stereo not given)	ROMK mod -4.7, Insulin prom inh inconclusive
CCOc1ccc(C(C)=O)cc1CSC(=N)N	none (no result: Insulin prom inh)
CCS(=O)(=O)N1Cc2ccccc2CC1C(=O)OCC(=O)Nc1ccc(C)cc1 (stereo not given)	Insulin prom up 5
CCOc1ccc(-c2c(C#N)c(N)nc3sc(C(=O)c4ccccc4)c(N)c23)cc1	Insulin prom up 9.1 (no result: ROMK mod, Insulin prom inh)
COc1ccccc1NC(=O)/C=C\C(=O)O	Insulin prom inh 100
Cc1c(C(c2ccc([N+](=O)[O-])cc2)c2c(C)n(C)n(-c3ccccc3)c2=O)c(=O)n(-c2ccccc2)n1C	Insulin prom up 4.1 (no result: ROMK mod, Insulin prom inh)
Cc1ccc(-n2c(=O)c3ccccc3n(CC(=O)C(C)(C)C)c2=O)cc1	none
CCN(CC)C(=O)Oc1cc(=O)n2c3c(cccc13)CCC2	none
O=C(NCc1ccco1)C(c1cccs1)N(C(=O)C1COc2ccccc2O1)c1cccc(O)c1 (stereo not given)	ROMK mod -7.2 (no result: Insulin prom inh)
Cn1cc(SCC(=O)O)c2ccccc21	Insulin prom inh 83.3 (no result: Insulin prom up)
COc1cc(/C=N/NC(=O)c2cccs2)ccc1O	none (no result: ROMK mod, Insulin prom inh)
Cc1ccccc1SCc1noc(C(=O)NC(C)C)c1C(=O)O	Insulin prom up 3.02 (no result: ROMK mod)
CCCOc1ccc2c(C)c(CC(=O)OC)c(=O)oc2c1	none
COc1ccc(N(CC(=O)Nc2ccc(S(=O)(=O)N3CCOCC3)cc2)S(=O)(=O)c2ccc(F)cc2)cc1	none (no result: Insulin prom inh)
N#Cc1c(NC(=O)CCn2cnc3ccccc3c2=O)oc(-c2ccccc2)c1-c1ccccc1	Insulin prom inh 75 (no result: Insulin prom up)
C=CCN1c2ccccc2[C@]23C[C@@H](C(=O)OC)N(C(=O)NCCC)C2=NC(C(=O)OC)=C(C(=O)OC)[C@H]13	none (no result: ROMK mod, Insulin prom inh)
COc1cccc(C(=O)CSc2nnc(-c3cccs3)o2)c1	none (no result: ROMK mod)
CN(Cc1ccccc1NS(=O)(=O)c1ccc(Cl)cc1)C1CCCCC1	none
